In PubChem BioAssay AID682 (University of Pittsburgh Molecular Library Screening Center, 2007):
The list shows a part of the results. A number with no mark means an inactive call. No stated cut-off is given here; in the data, active means EC50 below about 30 µM; inactive means the rest.

Assay: H2O2 producers via compound redox cycling – biochemical, 0.5 mM DTT, Cdc25B catalytic domain, artefact control, dose response (AID 682)
Settings: cell-free redox cycling H2O2 generation

For `COc1cccc2c(C)c(C(=O)O)[nH]c12`, which EC50 is on record?
Its EC50 is over 50 µM.

For `c1ccc(CSc2nnc(-c3ccco3)c(-c3ccco3)n2)cc1`, which EC50 is on record?
Its EC50 is over 50 µM.
